Viability data for 39 compounds are collected here from PubChem BioAssay.

Records with an inconclusive call do not appear. The source made the active and inactive calls.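 Rule for the calls: active = viability at or below 27.92% in each of two runs, the all-compound median minus 4 SD; inconclusive = no clear call, values can overlap the other calls; inactive = the rest.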

The assay is described as follows: growth suppression of PTEN-deleted HCT116, pilot screen, cell-based, HCT116 clonal line, CellTiter-Glo (AID 824).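 Note: 0% = 20 µM Hyamine control and 100% = vehicle cell control.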 Particulars: 60 h, at 10 µM, active compounds read low. Background: In ATP-based viability assays light output follows the ATP content of the culture.
As a reminder, the viability is a read-out of living cells in per cent, often relative to untreated cells. `c1ccc(N2CCN(c3ncnc4c3oc3ccccc34)CC2)cc1`: the viability was 100% (inactive). Next, `CCOc1cccc(-c2nc(C(N)=O)c3[nH]c(=O)n(-c4cccc(Cl)c4)c3n2)c1O`: 93.1% (inactive); `COc1ccc(CC(=O)Nc2c3c(nn2C(C)(C)C)CS(=O)C3)cc1` (centres undefined): 101% (inactive). As to `CC1=C(C(=O)OCc2ccccc2)C(c2ccco2)C2=C(CC(C)(C)CC2=O)N1` (centres undefined), the viability was 67.5% (inactive).

On to `COc1ccc(C(=O)O)cc1Nc1cc(C)nc2ncnn12`, for which the viability was 93% (inactive). For `CCOCCCNC(=O)c1cn(CC(C)C)c(=O)c2cc(OC)c(OC)cc12`, the viability was 97.9% (inactive). Regarding `COc1ccccc1C(=O)N1CCN(c2cccc(Cl)c2)CC1`, the viability was 20% (active). For `O=C(NCCn1cc(SCC(=O)N2CCOCC2)c2ccccc21)c1ccccc1`, the viability was 99.8% (inactive).

Turning to `Cc1cc2cc(CNC(=O)c3ccc(Br)o3)ccc2[nH]1`, the viability is 85.1% (inactive). For `COc1cccc(NC(=O)CN2C(=O)COc3ccc(Cl)cc32)c1`, the viability was 84.7% (inactive). For `c1csc(Cc2nc(-c3ccc(-n4cccc4)cc3)no2)c1` the value was 93.8% (inactive). In the case of `O=C1C2C3c4ccccc4C(c4ccccc43)C2C(=O)N1Cc1ccco1` (centres undefined), the viability is 93.4% (inactive). Next, `COc1cccc(C2CC(=O)N3CN(c4cccc(Cl)c4C)CSC3=C2C#N)c1OC` (centres undefined): 63.9% (inactive); `O=C(OCC(=O)c1cccs1)c1ccc(NC(=O)c2ccco2)cc1`: 76.1% (inactive). Next, `O=C(Nc1ccc(N2CCN(C(=O)c3ccccc3)CC2)c(Cl)c1)c1ccco1`: 75.9% (inactive); `Cc1ccc(S(=O)(=O)NCc2ccco2)cc1C`: 97.2% (inactive); `CCOC(=O)Cn1c(CN2CCc3ccccc3C2)nc2c1c(=O)n(C)c(=O)n2C`: 86.1% (inactive). Turning to `CCc1ccc(C2CC(=O)NC(SCC(=O)OC(C)C)=C2C#N)cc1` (centres undefined), the viability was 79.5% (inactive). As for `CCNCCNC(=O)c1c(O)c2cccc3c2n(c1=O)CCC3`, the viability was 93.7% (inactive). On to `CCN(C(=O)c1sc(N)c(C#N)c1C)C1CCCCC1`, for which the viability is 91.6% (inactive). For `COC(=O)C1C(O)=C(C=NCC(C)N=CC2=C(O)C(C(=O)OC)C(C)(C)CC2=O)C(=O)CC1(C)C` (centres undefined) the value was 93.7% (inactive); for `CCCCNC(=O)CS(=O)Cc1nc(-c2cccc(Cl)c2)oc1C` (centres undefined), 97.3% (inactive). Next, `CCn1c(SCC(=O)Nc2nnc(C)s2)nc2c(c1=O)SC(C)C2` (centres undefined): 96.6% (inactive); `CC(=O)N1CCC2(CC1)C(C#N)=C(N)Oc1n[nH]c(C)c12`: 98.2% (inactive); `O=C1c2ccccc2C(O)N1CCN1CCOCC1` (centres undefined): 101% (inactive). For the compound `Cc1sc2nc(SCC(=O)N3CCOCC3)[nH]c(=O)c2c1C`, the viability is 92.2% (inactive). Next, `Cn1nnnc1SCc1nc2ccccc2[nH]1`: 102% (inactive). For the compound `CCOC(=O)c1cc2c(=O)n3ccccc3nc2n(CCCOC)c1=NC(=O)c1cccnc1`, the viability was 93.7% (inactive).

`COc1c(C)cccc1C(=O)Nc1cc(-c2nn3c(C)nnc3s2)ccc1C`: the viability was 64.2% (inactive). For `O=C1CC(C(=O)N2CCN(c3ccc(F)cc3)CC2)CN1CCc1ccccc1` (centres undefined) the value was 92.6% (inactive); for `CCOc1ccc(S(=O)(=O)N2CCN(S(=O)(=O)c3ccc(OCC)cc3)C(C)C2)cc1` (centres undefined), 93.7% (inactive); for `O=C(O)CC1C(=O)NCCN1CCCc1ccccc1` (centres undefined), 97.9% (inactive). Consider `O=C(NCC1CCCO1)C1CC(=O)N(c2ccc(F)c(Cl)c2)C1` (centres undefined), for which the viability is 94.1% (inactive). Regarding `Cc1ccc(S(=O)(=O)N(C)Cc2nc(-c3ccc(Br)cc3)no2)cc1`, the viability is 87.8% (inactive). With `CCCCN=C(C)C1=C(O)CSC1=O`, the viability is 99.7% (inactive). For `C=C(C)Cn1c(C2CC(=O)N(Cc3ccccc3)C2)nc2ccccc21` (centres undefined), the viability is 93.2% (inactive). Next, `O=C(c1ccccc1)N1CCN(c2ccc(NCc3ccc4c(c3)OCO4)cc2)CC1`: 75.8% (inactive).

For the compound `Cc1csc2nc(CNS(=O)(=O)N(C)C)cn12`, the viability is 99.1% (inactive). Regarding `CCOC(=O)C1CCCCN1Cc1cc(Cl)ccc1O` (centres undefined), the viability was 81% (inactive).
